Test results reported in PubChem BioAssay AID1159580 (chemical genetic matrix, 2015).
Several values for one entry are separate records, joined by “and”; a condition that tells them apart may be missing. Equal values may be shown once. Screen size: about 5,500 compounds; about 2,000 (36%) were called active. Roughly 18% stayed inconclusive and do not appear here. No stated cut-off is given here; in the data, active means normalized growth mostly below about 0.91 (no sharp cut-off); inconclusive means no clear call, values can overlap the other calls; inactive means mostly above about 0.92. The list shows a part of the results.

Assay: chemical genetic growth profiling, strain panel (AID 1159580);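 further: tested at 20 µM; growth read once vehicle control cultures reached saturation at 30 °C; 1 = growth at the plate median or of vehicle wells; lower values mean less growth of the strain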
Details: growth OD

Measured: normalized growth

Clc1ccc(C(c2ccccc2Cl)C(Cl)Cl)cc1 (stereo not given)
active: S. cerevisiae deletion strains, locus YLR027C, strain aat2, hits give low values 0.889 | S. cerevisiae deletion strains, locus YNL071W, strain lat1, hits give low values 0.907 | S. cerevisiae deletion strains, locus YPL078C, strain atp4, hits give low values 0.889
inactive: S. cerevisiae deletion strains, locus YJR066W, strain TOR1, hits give low values 0.894 | S. cerevisiae deletion strains, locus YJR075W, strain HOC1, hits give low values 1 | S. cerevisiae deletion strains, locus YKL009W, strain mrt4, hits give low values 0.98 | S. cerevisiae deletion strains, locus YKL068W, hits give low values 0.995 | S. cerevisiae deletion strains, locus YKL085W, strain MDH1 (second series), hits give low values 0.989 | S. cerevisiae deletion strains, locus YKL085W, strain MDH1, hits give low values 0.989 | S. cerevisiae deletion strains, locus YKL160W, strain elf1, hits give low values 0.923 | S. cerevisiae deletion strains, locus YKL190W, strain CNB1, hits give low values 1.03 | S. cerevisiae deletion strains, locus YKR001C, strain vps1, hits give low values 0.968 | S. cerevisiae deletion strains, locus YKR026C, strain gcn3, hits give low values 0.979 | S. cerevisiae deletion strains, locus YKR091W, strain srl3, hits give low values 0.976 | S. cerevisiae deletion strains, locus YLL001W, strain dnm1, hits give low values 0.91 | S. cerevisiae deletion strains, locus YLL026W, hits give low values 0.962 | S. cerevisiae deletion strains, locus YLL041C, strain sdh2, hits give low values 0.972 | S. cerevisiae deletion strains, locus YLR039C, strain RIC1, hits give low values 0.978 | S. cerevisiae deletion strains, locus YLR058C, strain SHM2, hits give low values 0.994 | S. cerevisiae deletion strains, locus YLR102C, strain apc9, hits give low values 0.993 | S. cerevisiae deletion strains, locus YLR113W, strain HOG1, hits give low values 0.93 | S. cerevisiae deletion strains, locus YLR221C, strain rsa3, hits give low values 0.927 | S. cerevisiae deletion strains, locus YLR258W, strain gsy2, hits give low values 0.984 | S. cerevisiae deletion strains, locus YLR262C, strain YPT6 (second series), hits give low values 0.881 | S. cerevisiae deletion strains, locus YLR262C, strain YPT6, hits give low values 0.955 | S. cerevisiae deletion strains, locus YLR268W, strain sec22, hits give low values 0.988 | S. cerevisiae deletion strains, locus YLR320W, strain mms22, hits give low values 0.929 | S. cerevisiae deletion strains, locus YLR330W, strain CHS5, hits give low values 1 | S. cerevisiae deletion strains, locus YLR342W, strain FKS1 (second series), hits give low values 1 | S. cerevisiae deletion strains, locus YLR342W, strain FKS1, hits give low values 0.999 | S. cerevisiae deletion strains, locus YLR357W, strain rsc2, hits give low values 1.04 | S. cerevisiae deletion strains, locus YLR370C, strain arc18, hits give low values 0.968 | S. cerevisiae deletion strains, locus YLR371W, strain rom2, hits give low values 0.985 | S. cerevisiae deletion strains, locus YLR384C, strain iki3, hits give low values 0.97 | S. cerevisiae deletion strains, locus YLR418C, strain cdc73, hits give low values 0.91 | S. cerevisiae deletion strains, locus YML016C, strain PPZ1, hits give low values 0.992 | S. cerevisiae deletion strains, locus YML032C, strain rad52, hits give low values 0.979 | S. cerevisiae deletion strains, locus YML120C, strain ndi1, hits give low values 0.932 | S. cerevisiae deletion strains, locus YML124C, strain tub3, hits give low values 0.988 | S. cerevisiae deletion strains, locus YMR058W, strain fet3, hits give low values 0.952 | S. cerevisiae deletion strains, locus YMR078C, strain ctf18, hits give low values 0.984 | S. cerevisiae deletion strains, locus YMR125W, strain sto1, hits give low values 0.991 | S. cerevisiae deletion strains, locus YMR129W, hits give low values 0.972 | S. cerevisiae deletion strains, locus YMR205C, strain PFK2, hits give low values 0.918 | S. cerevisiae deletion strains, locus YMR223W, strain ubp8, hits give low values 0.978 | S. cerevisiae deletion strains, locus YMR231W, strain pep5, hits give low values 0.97 | S. cerevisiae deletion strains, locus YMR263W, strain SAP30, hits give low values 0.975 | S. cerevisiae deletion strains, locus YMR307W, strain GAS1, hits give low values 0.986 | S. cerevisiae deletion strains, locus YNL067W, strain RPL9B, hits give low values 0.993 | S. cerevisiae deletion strains, locus YNL128W, strain TEP1, hits give low values 1.01 and 1.02 | S. cerevisiae deletion strains, locus YNL153C, strain GIM3, hits give low values 1.01 | S. cerevisiae deletion strains, locus YNL183C, strain NPR1, hits give low values 0.914 | S. cerevisiae deletion strains, locus YNL197C, strain WHI3, hits give low values 1.1 | S. cerevisiae deletion strains, locus YNL209W, strain ssb2, hits give low values 0.983 | S. cerevisiae deletion strains, locus YNL224C, strain SQS1, hits give low values 1 | S. cerevisiae deletion strains, locus YNL233W, strain BNI4, hits give low values 1.01 | S. cerevisiae deletion strains, locus YNL248C, strain rpa49, hits give low values 0.99 | S. cerevisiae deletion strains, locus YNL250W, strain rad50, hits give low values 0.987 | S. cerevisiae deletion strains, locus YNL271C, strain bni1, hits give low values 0.987 | S. cerevisiae deletion strains, locus YNL298W, strain CLA4, hits give low values 0.978 | S. cerevisiae deletion strains, locus YNL307C, strain MCK1, hits give low values 0.912 | S. cerevisiae deletion strains, locus YNL322C, strain KRE1 (second series), hits give low values 0.976 | S. cerevisiae deletion strains, locus YNL322C, strain KRE1, hits give low values 1 | S. cerevisiae deletion strains, locus YNR049C, strain mso1, hits give low values 0.978 | S. cerevisiae deletion strains, locus YNR052C, strain pop2, hits give low values 0.985 | S. cerevisiae deletion strains, locus YOL006C, strain TOP1, hits give low values 0.918 | S. cerevisiae deletion strains, locus YOL012C, strain htz1 0.884 | S. cerevisiae deletion strains, locus YOL147C, strain pex11, hits give low values 0.991 | S. cerevisiae deletion strains, locus YOR001W, strain rrp6, hits give low values 0.931 | S. cerevisiae deletion strains, locus YOR061W, strain CKA2, hits give low values 1 | S. cerevisiae deletion strains, locus YOR069W, strain VPS5, hits give low values 1.01 | S. cerevisiae deletion strains, locus YOR070C, strain gyp1, hits give low values 0.996 | S. cerevisiae deletion strains, locus YOR080W, strain dia2, hits give low values 0.969 | S. cerevisiae deletion strains, locus YOR083W, strain WHI5, hits give low values 0.921 | S. cerevisiae deletion strains, locus YOR106W, strain vam3, hits give low values 0.888 | S. cerevisiae deletion strains, locus YOR136W, strain idh2, hits give low values 0.976 | S. cerevisiae deletion strains, locus YOR144C, strain elg1, hits give low values 0.991 | S. cerevisiae deletion strains, locus YOR184W, strain ser1, hits give low values 0.963 | S. cerevisiae deletion strains, locus YOR231W, strain MKK1, hits give low values 0.948 | S. cerevisiae deletion strains, locus YOR265W, strain rbl2, hits give low values 0.97 | S. cerevisiae deletion strains, locus YOR270C, strain vph1, hits give low values 0.789 | S. cerevisiae deletion strains, locus YOR290C, strain snf2, hits give low values 0.983 | S. cerevisiae deletion strains, locus YOR316C, strain cot1, hits give low values 0.984 | S. cerevisiae deletion strains, locus YPL051W, strain arl3, hits give low values 0.956 | S. cerevisiae deletion strains, locus YPL055C, strain LGE1, hits give low values 1.03 | S. cerevisiae deletion strains, locus YPL106C, strain sse1, hits give low values 1 | S. cerevisiae deletion strains, locus YPL240C, strain hsp82, hits give low values 0.983 | S. cerevisiae deletion strains, locus YPL241C, strain CIN2, hits give low values 1.01 | S. cerevisiae deletion strains, locus YPL256C, strain CLN2, hits give low values 0.908 | S. cerevisiae deletion strains, locus YPR119W, strain clb2, hits give low values 0.991 | S. cerevisiae deletion strains, locus YPR141C, strain kar3, hits give low values 0.995 | S. cerevisiae deletion strains, locus YPR163C, strain tif3, hits give low values 0.992 | S. cerevisiae deletion strains, locus YPR167C, strain met16, hits give low values 0.989 | S. cerevisiae deletion strains, strain wtn01, hits give low values 0.977 | S. cerevisiae strains, strain wild type, hits give low values 1.01
